From ChEMBL document CHEMBL3988442, “University of Dundee, Small-Polar-MMV Screening Library” (2021)

Experiments:
[1] = target: T1, Aspartate--tRNA(Asp/Asn) ligase (Mycobacterium tuberculosis (strain ATCC 25618 / H37Rv)) (UniProt P9WFW3); assay: Assay for Asp RNA synthetase-1 from Mycobacterium tuberculosis; type: functional; design: scale not given: direction of the effect not stated beside the values; settings: 30 µM; also: in the data most compounds retested in dose-response had high values
T1 sequence (whole entry): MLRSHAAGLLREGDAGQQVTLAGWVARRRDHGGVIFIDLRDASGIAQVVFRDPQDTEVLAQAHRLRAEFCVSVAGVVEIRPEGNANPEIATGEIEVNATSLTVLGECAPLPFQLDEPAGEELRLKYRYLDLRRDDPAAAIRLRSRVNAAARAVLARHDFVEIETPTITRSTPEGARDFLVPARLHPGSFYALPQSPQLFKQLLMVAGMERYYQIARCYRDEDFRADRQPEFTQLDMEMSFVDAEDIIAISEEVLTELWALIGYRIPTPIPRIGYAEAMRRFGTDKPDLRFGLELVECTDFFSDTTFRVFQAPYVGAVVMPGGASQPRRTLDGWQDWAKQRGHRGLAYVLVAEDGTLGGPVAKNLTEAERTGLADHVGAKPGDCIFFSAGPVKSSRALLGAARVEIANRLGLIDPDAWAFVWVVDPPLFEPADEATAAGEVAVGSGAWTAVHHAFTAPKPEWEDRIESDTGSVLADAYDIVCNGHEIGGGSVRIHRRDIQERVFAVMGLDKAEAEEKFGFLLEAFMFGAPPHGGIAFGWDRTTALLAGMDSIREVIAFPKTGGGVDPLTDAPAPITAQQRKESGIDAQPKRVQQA

[2] = target: Shiga toxin 2 (Escherichia coli O157:H7) (UniProt P09385+P09386); assay: E. coli 0.157:H7 Shiga Toxin SOP - stx2 screening assay; type: functional; design: scale not given: direction of the effect not stated beside the values; settings: 30 µM

SMILES | Percent Effect [1] [%] | Percent Effect [2] [%]
CC1=Nc2c(c(=O)[nH]n2C(C)C)C(c2cccs2)S1 (stereo unspecified) | 7.78 | 5.29
O=C(c1cn(-c2cc(N3CCOCC3)ncn2)cn1)N1CCSCC1 | -0.834 | -38.5
Cn1cnc2c1CCN(CCCOc1ccc(C#N)cc1)C2 | -4.46 | -24.8
CC(C)(C)c1nnc(CN2CCCC(Cn3cncn3)C2)o1 (stereo unspecified) | 0.322 | 13
COc1ccccc1OCCN1CCC(N2CCNC2=O)CC1 | -1.95 | 21
Cc1oc(C(=O)O)cc1S(=O)(=O)Nc1ccc(Cl)c(F)c1 | 1.64 | 16.3
COc1cc2nc(C)n(CC(=O)O)c(=O)c2cc1OC | 1.68 | -6.96
CCOCC1CN(Cc2cccc(C#N)c2)Cc2nccn2C1 (stereo unspecified) | -2.92 | -10.3
CCn1cnnc1C1CCN(C(=O)c2cccc3c2ccn3C)CC1 | -3.52 | -25.8
O=C(c1cccnc1-n1cncn1)N1CCN(CC2CC2)CC1 | 0.524 | -1.68
CC(=O)N1CC[C@H]2OCC[C@@H](C(=O)N3CCCCO3)[C@@H]2C1 | 0.958 | -16.9
O=C(COc1ccc2c(c1)CCC2)N1CCOCC1c1ncon1 (stereo unspecified) | -4.77 | 22.5
CC1CN(CC(=O)NC(=O)NCc2ccccc2)CCO1 (stereo unspecified) | -6.29 | -0.513
CCOc1ccc(CN(C)C(=O)NC(C)c2nncn2C)cc1 (stereo unspecified) | 0.975 | -14.2
Cc1cc(C[S+]([O-])CC(=O)Nc2c(C)cccc2C)no1 (stereo unspecified) | -6.04 | 17
CCOC(C)c1nc(CN2CCNCC2)cs1 (stereo unspecified) | -2.26 | -12.7
CCOc1cccc2c1OCC(C(=O)NS(=O)(=O)c1ccc(C)s1)=C2 | 4.55 | 2.64
CC(C)c1nc(CN2CCCN(Cc3nnc(C4CC4)o3)CC2)no1 | -3.22 | -24.4
Cc1ccc2c(c1)CCC21CCN(C(=O)CO)CC1 | 5.32 | -38.4
COCCCN(C)C1CCCN(Cc2noc(C)n2)C1 (stereo unspecified) | -3.09 | -16.4
Cc1cn2nc(N3CCCC3Cn3nc(C)cc3C)sc2n1 (stereo unspecified) | -7.52 | -1.2
CCn1cc(CN2CCCN(C(=O)c3sccc3C#N)CC2)cn1 | 0.257 | -4.04
Cc1cc(C(=O)N2CC[C@@H]3CN(S(C)(=O)=O)CCO[C@@H]3C2)c(C)o1 | 2.19 | 1.92
CCC1CN(C(=O)c2ccc(=O)[nH]c2)CCC(=O)N1Cc1ccccc1 (stereo unspecified) | -4.62 | 5.03
CC(C)C(=O)N1CCCC(c2ncncc2-c2ccncc2)C1 (stereo unspecified) | -3.04 | -34.6
CC(C)c1nnc2n1CCN(C(=O)c1ccnc(N(C)C)c1)C2 | -5.48 | -7.07
COCC1c2nnn(CC3CC3)c2CCN1C(=O)Cc1cccs1 (stereo unspecified) | 4.11 | -2.97
CCc1nc(CN(C)CC2CCN(CCO)CC2)no1 | -1.64 | -1.86
